Bioassay records: PubChem BioAssay, National Center for Advancing Translational Sciences (NCATS)
aSyn tox rescue: inhibitors of alpha-synuclein toxicity in yeast | S. cerevisiae alpha-synuclein toxicity rescue, BacTiter-Glo growth, 24 h | Potency, µM (titrated, usually from 46.1 µM), hits mostly activators | 94,000 compounds, 0.02% hits; active = well fitted activation curve with a large enough effect; also: 0% is about no effect
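Growth restoration measured by BacTiter-Glo luminescence after 24 hr at 30 deg C; alpha-synuclein yeast, raffinose-pregrown to mid-log, were added at OD600=0.02 in galactose medium onto pinned compounds.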
* hit, by the source's call; i = inactive. The entries come from a sample that favours hits as a whole. Potency is read from the fitted curve at half-maximal effect.

SMILES	aSyn tox rescue
CCc1cccc(NC(=O)CN2C(=O)CN=C(c3ccccc3F)c3cc(Cl)ccc32)c1	20µM*
CC(=O)O[C@@]12CO[C@@H]1C[C@H](O)[C@@]1(C)C(=O)[C@H](O)C3=C(C)[C@@H](OC(=O)[C@H](O)[C@@H](NC(=O)c4ccccc4)c4ccccc4)C[C@@](O)([C@@H](OC(=O)c4ccccc4)C12)C3(C)C (stereo not given in full)	i
O=C1CN=C(c2ccccc2)c2cc(Cl)ccc2N1Cc1ccc(Cl)cc1	i
Cc1cccc(CN2C(=O)CN=C(c3ccccc3)c3cc(Cl)ccc32)c1	i
CN(C)c1cccc2c(C#N)ccc(N(C)C)c12	i
